DAX1 inh-1 = inhibitors of DAX1 repression of SF-1 activated StAR promoter | HEK293T StAR-luciferase reporter, SF-1/DAX-1 repression relief | inhibition, % at 6.8 µM | actives 1.1% (n = 370,000) | AID 652010;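 active = inhibition above the mean over all tested compounds plus 3 SD, cut at about 3.6% in these data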;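 note: 0% = DAX-1 cells with DMSO and 100% = cells lacking DAX-1 with DMSO; higher inhibition means more luminescence from relief of DAX-1 repression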
ssDAF-12 act = activates DAF-12 receptor from parasite S. stercoralis; activation, % at 6.8 µM; AID 652126; actives 1% (n = 370,000); HEK293 ssDAF-12/GRIP1 lit1-tk-luc reporter, luminescence; % of 3 µM dafachronic acid response;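 active = activation above the mean over all tested compounds plus 3 SD, cut at about 0.9% in these data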;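 note: 0% = DMSO-only wells and 100% = 3 µM delta7-dafachronic acid wells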
DAX1 inh-2 = NR0B1 (DAX1) inhibition | P51843 | HEK293 Gal4-DAX1 luciferase reporter, luminescence | inhibition, % at 6.75 µM | actives 0.99% (n = 340,000);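 active = inhibition above the mean over all tested compounds plus 3 SD, cut at about 4.2% in these data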;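 note: 0% = DAX1-transfected cells with DMSO and 100% = empty-vector control cells with DMSO; inhibition shows as a rise in luminescence from relieved DAX1 repression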
Target sequence (P51843 207-470 limits assumed): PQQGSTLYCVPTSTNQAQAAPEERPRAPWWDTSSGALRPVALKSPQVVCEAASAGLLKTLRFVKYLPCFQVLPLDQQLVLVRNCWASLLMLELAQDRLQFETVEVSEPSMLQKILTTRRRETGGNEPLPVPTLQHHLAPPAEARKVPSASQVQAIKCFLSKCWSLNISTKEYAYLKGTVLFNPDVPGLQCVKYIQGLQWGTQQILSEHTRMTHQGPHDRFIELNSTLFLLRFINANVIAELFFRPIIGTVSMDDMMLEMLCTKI
hcDAF12 agonist = H. contortus DAF-12 activation, primary screen | HEK293 hcDAF-12 lit1-tk-luc reporter, luminescence; 0% DMSO, 100% Δ7-dafachronic acid | actives 1.4% (n = 370,000) | AID 652067 | activation, % at 6.8 µM;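 active = activation above the mean of all tested compounds plus 3 SD, cut at about 5.5% in these data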;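 note: 100% = response to 3 µM Δ7-dafachronic acid high control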
hgDAF-12 ag = agonists of H. glycines DAF-12 nuclear receptor; AID 687014; actives 1.8% (n = 370,000); HEK293 GAL4-hgDAF12 UAS-luciferase reporter, agonist luminescence; normalized to butyrate control; activation, % at 6.8 µM;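 active = activation above a cutoff set at the mean of all screened compounds plus 3 SD, cut at about 10% in these data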;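 note: 0% = DMSO wells and 100% = sodium butyrate wells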
* marks the source's active call; other numbers are inactive results; . = not tested or not shown. Hits are enriched below; roughly 4.1% of the tested compounds scored in any of these assays.

SMILES	DAX1 inh-1	ssDAF-12 act	DAX1 inh-2	hcDAF12 agonist	hgDAF-12 ag
CCN(C)C1CN(Cc2cn(Cc3cccc(Cl)c3)nn2)S(=O)(=O)C1 (configuration not stated)	3.0	-0.6	.	0.7	0.9
O=C(NCC(O)c1ccccc1)c1ccccc1 (configuration not stated)	2.5	-0.3	4.3*	2.2	7.0
CC(C)NC(=O)C1(C)CCN1C(=O)Cc1ccc(-c2ccccc2)cc1 (configuration not stated)	-2.7	-1.6	.	-2.6	0.2
N/C(=N\OC(=O)c1ccccc1)c1cccnc1	2.1	-0.1	1.1	1.0	8.0
Cc1nc2ccccn2c1/C(O)=C1\C(=O)C(=O)N(CCN(C)C)C1c1ccco1 (configuration not stated)	-0.1	-1.1	5.2*	1.5	1.7
Cc1ccc(S(=O)(=O)N2CCOCC2)cc1NC(=O)CSCc1c(C)noc1C	3.6*	-1.3	0.8	-1.3	0.1
CCc1ccc(C(=O)/C=C/c2cnn(C)c2C)s1	3.1	-0.8	5.2*	2.1	11.7*
Clc1ccc(C=NNc2ccccn2)c(Cl)c1	-1.2	-0.2	-0.3	2.4	0.2
CC(=O)C1(C(=O)NC2CCCC2)CC(c2ccccn2)=NO1 (configuration not stated)	0.6	-1.1	.	-2.9	0.2
COc1ccc(Nc2oc(-c3ccc(OC)cc3)nc2C#N)cc1	0.9	-0.8	-0.3	1.4	7.2
CCn1ccc(C(=O)NC2=NCCS2)n1	1.7	0.6	0.3	0.7	7.4
O=C(Nc1ccc2c(c1)OCCO2)C1c2ccccc2OCC(=O)N1CC(F)(F)F (configuration not stated)	-1.3	-0.8	.	-0.6	0.8
CCOC(=O)c1sc(Nc2nc(C)cc(C)n2)nc1C	0.4	-1.6	0.9	-1.1	0.9
CN(C(=O)CCn1nnc(-c2cccs2)n1)C1CCCCC1	-0.3	-0.5	.	0.6	1.9
CN(CCO)c1cccc2c1S(=O)(=O)N(Cc1cn(Cc3ccc(Cl)cc3)nn1)Cc1ccccc1O2	-1.9	-1.4	.	-0.7	-1.3
O=C/C(=C\Nc1ccccn1)c1nc2ccccc2o1	-0.1	-0.1	0.9	5.8*	2.5
CC(=O)Oc1cc(O)c2c(=O)c(OC(C)=O)c(-c3ccc(OC(C)=O)c(OC(C)=O)c3)oc2c1	.	.	4.5*	.	.
COc1ccc(-c2cn3nc(C)c(C)nc3n2)cc1OC	2.5	-0.1	1.2	0.7	1.5
Nc1ccc2oc3ccc(N)cc3c(=O)c2c1	4.2*	0.6	0.3	5.6*	10.5*
O=S1(=O)c2ccc(Br)cc2OC[C@@H](Cc2ccccc2)N1Cc1cn(Cc2ccc(C(F)(F)F)cc2)nn1	0.6	0.1	.	2.3	-0.3
CCC(=O)N/C(N)=N/c1nc2ccccc2o1	1.8	-0.9	5.4*	2.1	6.7
CCn1c(=O)n(CC(=O)N2CCN(C(C)=O)CC2)c(=O)c2ccccc21	0.9	-1.9	.	-3.4	-1.5
Cc1ccc(NC(=O)N2CCCCCC2)cc1	3.9*	-0.7	1.7	5.5	4.6
O=C1CS/C(=C/C(=O)c2ccccc2)N1	-0.1	-1.0	0.3	-0.7	1.3
Cn1cc(Cl)c(C(=O)Nc2nccs2)n1	0.6	-0.1	1.2	-0.8	5.9
SMILES	DAX1 inh-1	ssDAF-12 act	DAX1 inh-2	hcDAF12 agonist	hgDAF-12 ag
COc1ccc(Cl)cc1C(=O)O/N=C(\N)c1ccc(Cl)cc1	0.7	-1.0	2.6	6.0*	1.0
O=C(OCC#CCSc1nnc(-c2cccc3ccccc23)o1)c1sccc1Cl	.	-1.0	.	-0.1	5.6
O=C(NC1CCCCCC1)c1ccc(=O)n(Cc2ccccc2)n1	-0.4	-1.6	4.5*	-1.3	-1.7
C[n+]1ccccc1/C=C1\Sc2ccccc2N1CCO	-0.3	-0.9	1.8	0.5	-3.4
COC(=O)C1CN(Cc2cn(Cc3ccc(F)cc3)nn2)CCS(=O)(=O)N1Cc1ccc(F)cc1 (configuration not stated)	-0.6	-1.2	.	-1.2	-0.6
NC(=O)NC(=O)COC(=O)c1ccc2noc(-c3ccccc3)c2c1	1.2	-0.3	-0.8	2.1	12.2*
O=c1c2ccccc2c(/C=N/NS(=O)(=O)c2ccccc2)c(O)n1-c1ccccn1	-0.8	1.0*	-0.5	-0.1	-0.2
COc1cccc(C(=O)NN=C2CCCC2)c1	4.5*	0.6	1.8	3.4	10.6*
COc1ccc(C2Nc3ccccc3C(=O)N2c2ccccc2)cc1CN1CCOCC1 (configuration not stated)	-0.6	-1.1	6.1*	0.6	0.4
N#CCc1ccc(OC[C@@H](O)CN2CCC(C(O)(c3ccccc3)c3ccccc3)CC2)cc1	0.3	-1.3	.	-1.4	-1.0
O=C(NCc1ccccc1CN1CCCC1)C1CCN(C(=O)c2ccc(F)cc2)CC1	3.8*	-0.7	-0.4	0.5	0.3
O=C(NC1CCCC1)C1C(c2ccc(C(F)(F)F)cc2)=Nc2ccccc2N1C(=O)c1ccco1 (configuration not stated)	1.4	0.2	.	5.6*	5.7
CC(C)c1cc(C(C)C)c(S(=O)(=O)N2CCC(c3cn4ccccc4n3)CC2)c(C(C)C)c1	-1.8	-0.9	.	-1.9	-0.9
O=C1C(Nc2ccccc2)=C/C(=N/S(=O)(=O)c2cccs2)c2ccccc21	.	.	-6.0	.	.
COc1ccc(C(=O)CSc2nc(C)cc(=O)[nH]2)cc1	0.0	-1.2	-0.2	1.4	1.0
Cc1cccc(NC(=O)c2cccc([N+](=O)[O-])c2O)c1C	4.1*	-0.2	2.7	3.4	12.8*
O=C(c1cc(COc2ccc(F)cc2Cl)on1)N1C[C@H]2CC[C@H]1C2	2.9	-0.5	2.8	0.9	5.5
O=S1(=O)CC2c3ccccc3CN2CN1Cc1ccccc1 (configuration not stated)	0.4	-0.8	.	1.9	-1.7
Cc1ccc(OCc2ccc(C(=O)Nc3nccs3)o2)cc1	0.2	-1.0	-1.5	0.1	3.6
C[N+](C)(C)CCNC(=O)c1ccccc1	4.1*	-0.9	.	-1.0	-0.7
CCn1c(/C=N/Nc2ccc(C(=O)O)cc2)nc2ccccc21	-0.2	-1.3	0.9	0.6	-0.9
COc1ccc(/C=N/NC(=S)Nc2c(C)n(C)n(-c3ccccc3)c2=O)cc1OC	0.1	-1.3	5.4*	-0.9	-0.2
COc1ccc2oc(-c3ccc(C)c(NC(=O)c4ccc(N5CCOCC5)c([N+](=O)[O-])c4)c3)nc2c1	2.0	0.0	0.6	3.4	10.5*
CCCc1ccc(C(=O)O/N=C(\N)c2ccccn2)cc1	-1.1	-2.8	-8.8	-5.8	-11.9
O=c1c2ccc(F)cc2nc2sc(Nc3ccc4c(c3)CCC4)nn12	.	0.2	.	2.5	10.6*
O=C(c1ccc(CS(=O)(=O)c2ccccc2)o1)N1CCOCC1	0.9	-0.4	5.6*	-0.7	3.5
O=C(NCc1cc(Cl)cc(Cl)c1)c1ccc2nc([C@@H]3O[C@H](CO)[C@H](O)[C@H](O)[C@H]3O)[nH]c2c1	-0.7	-1.0	.	-0.1	-0.5
CCOC(=O)c1sc(Nc2nc(C)cc(OC)n2)nc1C	-0.1	-1.3	4.5*	4.8	-0.8
O=C(NCCN1C(=O)S/C(=C\c2cccnc2)C1=O)C1CC(=O)N(Cc2ccco2)C1 (configuration not stated)	-0.2	1.2*	0.3	4.0	1.6
